Consider 24 molecules from PubChem BioAssay (NCATS).

Structures are written as SMILES. Results filed as inconclusive are left out. Unmarked numbers belong to inactive results. Active and inactive are the calls of the source. The call rests on the fitted dose curve; in most records, active means well fitted cell-killing curve with a large enough effect; inconclusive means small, poorly fitted or top-dose-only effect, or effect the other way; inactive means no such curve, though single readings can be large or run the other way.
Potency means the concentration at half of the fitted maximal effect.

A short description of the first test: Quantitative High-Throughput drug screen in 47 multiple myeloma cell lines against the NCATS MIPE library collection: MM1S_ATCC cell viability assay (AID 1918980). Further: nearly all actives have a fitted effect of over 45% in size.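 On viability (% of control): 100% = wells with DMSO only and 0% = wells with media only.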 As to conditions: MM1S myeloma viability, CellTiter-Glo ATP luminescence, 48 h; series mostly up to 45.8 µM; viability (% of control): at the top concentration. In outline: (§1)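 Cells were exposed to library compounds for 48 hours, after which ATP was measured by CellTiter-Glo. Signal was taken as median relative luminescence units.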
On the technique in general: Cellular ATP, detected with luciferase, serves as a proxy for viable cell number.
Take `COc1ccc2c(c1)c(CC(=O)O)c(C)n2C(=O)c1ccc(Cl)cc1`: the Potency was 18.7 µM (active). As to `Clc1ccc2c(c1)C(N1CCNCC1)=Nc1ccccc1O2`, the Potency was 7.43 µM (active). Regarding `O=C(CCCN1CCC(O)(c2ccc(Cl)cc2)CC1)c1ccc(F)cc1`, the Potency is 9.35 µM (active).

Take `CC(C)Cc1ccc(C(C)C(=O)O)cc1` (configuration not stated): the “viability (% of control)” value is 135% [at 23.2 µM].

With `NC12CC3CC(CC(C3)C1)C2`, the Potency was 1.18 µM (active). As to `OCCN(CCO)c1nc(N2CCCCC2)c2nc(N(CCO)CCO)nc(N3CCCCC3)c2n1`, the Potency was 20.9 µM (active). In the case of `CCOC(=O)Nc1ccc(NCc2ccc(F)cc2)nc1N`, the Potency was 23.5 µM (active).

The next test can be described thus: Quantitative High-Throughput drug screen in 47 multiple myeloma cell lines against the NCATS MIPE library collection: MM1R_ATCC cell viability assay (AID 1918981). Further: nearly all actives have a fitted effect of over 35% in size. As to conditions: MM1R multiple myeloma cells, CellTiter-Glo viability, 48 h; series mostly up to 45.8 µM; viability (% of control): at the top concentration. In outline: as §1
As for `CN1CCC(=C2c3ccccc3C=Cc3ccccc32)CC1`, the Potency is 23.5 µM (active). In the case of `Cc1cn([C@H]2C[C@H](N=[N+]=[N-])[C@@H](CO)O2)c(=O)[nH]c1=O`, the “viability (% of control)” value is 87.7%. As for `COc1ccc2c(c1)c(CC(=O)O)c(C)n2C(=O)c1ccc(Cl)cc1`, the “viability (% of control)” value is 121%. Still for that read-out and setting: next, `CCCNCC(O)COc1ccccc1C(=O)CCc1ccccc1` (configuration not stated): 84.2%; `Cn1ccc2cc3c(cc21)CCN3C(=O)Nc1cccnc1`: 116%; `O=C(CCCN1CCC(O)(c2ccc(Cl)cc2)CC1)c1ccc(F)cc1`: 96.8%. For the molecule `CC(C)(Oc1ccc(C2CC2(Cl)Cl)cc1)C(=O)O` (configuration not stated), the Potency was 48.1 µM (active). For the molecule `CCOC(=O)c1ncn2c1CN(C)C(=O)c1cc(F)ccc1-2`, the Potency is 18.7 µM (active). `Clc1ccc2nsnc2c1NC1=NCCN1`: the “viability (% of control)” value was 101%. On to `COc1cc2nc(N3CCN(C(=O)c4ccco4)CC3)nc(N)c2cc1OC`, for which the Potency was 26.4 µM (active). In the case of `Cc1cc(C(C)(C)C)c(O)c(C)c1CC1=NCCN1`, the “viability (% of control)” value was 113%. Regarding `CC(C)Cc1ccc(C(C)C(=O)O)cc1` (configuration not stated), the “viability (% of control)” value was 122% [at 23.2 µM]. As to `C[C@@H]1CC(=O)NN=C1c1ccc(NN=C(C#N)C#N)cc1`, the Potency is 20.9 µM (active). As for `Cc1ccc(-c2cc(C(F)(F)F)nn2-c2ccc(S(N)(=O)=O)cc2)cc1`, the Potency was 8.33 µM (active). As for `Cn1c(=O)c2c(ncn2C)n(C)c1=O`, the “viability (% of control)” value is 91.6%. With `CN(Cc1cnc2nc(N)nc(N)c2n1)c1ccc(C(=O)N[C@@H](CCC(=O)O)C(=O)O)cc1`, the Potency is 0.935 µM (active). On to `CC(CCc1ccc(O)cc1)NCCc1ccc(O)c(O)c1` (configuration not stated), for which the Potency was 18.7 µM (active). Consider `NC(=O)OCC(COC(N)=O)c1ccccc1`, for which the “viability (% of control)” value was 118%. With `O=C1Cc2cc(CCN3CCN(c4nsc5ccccc45)CC3)c(Cl)cc2N1`, the Potency was 20.9 µM (active).

`COc1cc2nc(N3CCN(C(=O)C4COc5ccccc5O4)CC3)nc(N)c2cc1OC` (configuration not stated): the Potency was 20.9 µM (active).
